Source: PubChem
KCNQ2 enhance: enhances the rat KCNQ2 potassium channel; B-score at 10 µM; CHO-K1 KCNQ2, FluxOR thallium flux fluorescence; stronger effect = higher value; 0.54% of 310,000 active; O88943;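 active = fluorescence ratio B-score at least 3 SD of library B-scores, with initial fluorescence B-score within 3 of them, cut at about 5.3 in these data; same plate scores as AID 2156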;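 note: B-score of peak minus minimum over baseline fluorescence ratio after K+ and Tl+ stimulus; positive B-score means potentiation of KCNQ2 with more thallium influx and brighter signal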
KCNQ2 inh: inhibitors of rat KCNQ2 potassium channel; CHO-K1 KCNQ2, FluxOR thallium flux, 20 min; stronger effect = lower value; 1.1% of 310,000 active; O88943; B-score at 10 µM;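 active = fluorescence ratio B-score at most minus 3 library SDs, with starting brightness B-score within 2 library SDs, cut at about -5.5 in these data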
Kir21 conf inh: confirmation of mouse Kir2.1 potassium channel inhibitors | shares compounds with KCNQ2 enhance | 41% of 2,300 active | Kir2.1-expressing cells, FluxOR thallium flux fluorescence; stronger effect = lower value | Tl flux remaining, % of negative control (stronger effect = lower value), % at 10 µM;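 active = Primary-screen hit whose thallium flux fell at least 3 control SD below untreated wells in both duplicates, with normal baseline fluorescence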;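 note: 0% = blank wells without stimulus and 100% = stimulated no-compound controls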
Target sequence (P35561 whole entry, looked up): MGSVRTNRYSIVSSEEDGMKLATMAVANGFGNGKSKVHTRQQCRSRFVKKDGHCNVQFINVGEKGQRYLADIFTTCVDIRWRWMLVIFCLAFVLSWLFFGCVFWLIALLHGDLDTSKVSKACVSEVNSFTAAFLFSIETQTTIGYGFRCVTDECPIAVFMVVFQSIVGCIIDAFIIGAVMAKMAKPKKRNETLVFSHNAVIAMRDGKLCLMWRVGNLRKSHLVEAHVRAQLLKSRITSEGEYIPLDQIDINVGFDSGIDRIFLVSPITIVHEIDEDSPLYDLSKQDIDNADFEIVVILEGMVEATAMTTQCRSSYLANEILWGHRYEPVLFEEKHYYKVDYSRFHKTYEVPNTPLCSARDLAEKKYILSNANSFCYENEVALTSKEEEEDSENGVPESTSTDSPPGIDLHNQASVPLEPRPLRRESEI
HEK293 Tl flux: parental HEK293 activity in Kir2.1 inhibitor counter-screen. shares compounds with KCNQ2 enhance. parental HEK293 cells, FluxOR thallium flux fluorescence; 0% = unstimulated blank wells. FluxOR signal as % of negative control (100 = no effect), % at 10 µM. 19% of 2,300 active. AID 2105;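 active = dye signal at least 3 control SD above or below untreated wells in both duplicates, raw fluorescence within 3, either direction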;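 note: percent is based on the flux ratio of peak minus minimum fluorescence over baseline F0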
CHO-K1 ctr: parental CHO-K1 activity in KCNQ2 potentiator counter-screen. shares compounds with KCNQ2 enhance. 43% of 1,200 active. AID 2282. activity increase over 3SD of controls, % at 10 µM. parental CHO-K1 cells, FluxOR thallium flux fluorescence; zero = vehicle mean+3SD, 100% = vehicle-minus-blank window;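 active = signal rise of at least 3 SD above the untreated control mean, in both duplicate wells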;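 note: counter screen of KCNQ2 potentiator hits so any rise reflects channel-independent effects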
KCNQ1 sel pot: tests whether KCNQ2 potentiators also act on human KCNQ1. activation over 3SD threshold, % at 10 µM. CHO KCNQ1 stable, FluxOR thallium flux fluorescence; beyond 3SD, as % of vehicle-control signal. shares compounds with KCNQ2 enhance. 28% of 1,200 active;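 active = fluorescence ratio rise of at least 3 SD of vehicle wells above their mean, in both replicate wells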;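 note: 0% = vehicle mean plus 3 SD and 100% = vehicle minus unstimulated blank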
KCNQ2 pot confirm: rat KCNQ2 channel potentiator confirmation; shares compounds with KCNQ2 enhance; potentiation, less the hit threshold, % at 10 µM; CHO-KCNQ2 cells, FluxOR thallium flux fluorescence; 68% of 1,200 active;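 active = fluorescence ratio rising 3 SD or more over the vehicle control mean in both replicates, plus primary screen hit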;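 note: peak minus minimum thallium fluorescence divided by baseline after K/Tl stimulus; 0% = vehicle mean plus 3 SD and 100% = vehicle minus unstimulated blank difference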
Kir21 spec: mouse Kir2.1 off-target activity of KCNQ2 potentiators | shares compounds with KCNQ2 enhance | HEK293 Kir2.1, FluxOR thallium flux fluorescence | activity over 3SD threshold, % at 10 µM | 2% of 1,200 active;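 active = fluorescence ratio rise of at least 3 SD above the vehicle-control mean, seen in both replicates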;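 note: 0% = vehicle mean plus 3 SD and 100% = vehicle minus no-stimulus blank window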
KCNQ2 W236L pot: rat KCNQ2 W236L mutant potentiation by KCNQ2 potentiators. shares compounds with KCNQ2 enhance. CHO KCNQ2-W236L, automated patch clamp current. current increase over 3SD of negative controls (%), stronger effect = higher value, % at 25 µM. 10% of 940 active. AID 2558;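 active = current increase at least 3 SD of the untreated controls above them in both duplicate recordings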
Starred values were filed as active, the others as inactive; i = inactive; . = not tested or not shown. The list is not random: actives were taken first. Their share in the collection is about 1.6%.

SMILES | KCNQ2 enhance | KCNQ2 inh | Kir21 conf inh | HEK293 Tl flux | others
NC(c1ccccc1)c1ccncc1 (stereo unspecified) | . | i | . | .
COc1ccc(-c2csc(NC(=O)c3ccc(C(C)(C)C)cc3)c2C(=O)O)cc1 | 6.45* | i | i | i | CHO-K1 ctr=-19.5;KCNQ1 sel pot=-21.6;KCNQ2 pot confirm=-9.1;Kir21 spec=-25.3
CC1CCN(c2ccc(NC(=O)c3ccc(Br)o3)cc2)CC1 | . | i | . | .
O=C(NC(=S)Nc1ccccc1)c1csnn1 | 18.1* | i | i | 487.0%* | CHO-K1 ctr=-18.0;KCNQ1 sel pot=-12.7;KCNQ2 pot confirm=73.3*;Kir21 spec=-4.7;KCNQ2 W236L pot=i
O=CNCCCc1nc2ccccc2n1CCc1ccccc1 | . | i | . | .
CCCC(c1nnnn1CS(=O)(=O)c1ccc(C)cc1)N1CCN(c2ccc(F)cc2)CC1 (stereo unspecified) | . | i | . | .
